Compounds without any hit were thinned out: in the full panel of roughly 83,000, 20% have a hit.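 Percent growth is the endpoint: 0 to 100 indicates growth inhibition (40 means 60% inhibition), 0 means no net growth, and negative values indicate cell death.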 Values without a mark were called inactive. Activity calls are given as the source filed them. Rule for the calls: active = growth percent below 10; inactive = the rest.

What all share (assay): NCI-60 one-dose screen, 48 h (100 = growth as untreated, 0 = no growth, -100 = all killed)
What all share (details): 10 µM unless noted

Assay [1] has as its system NCI-H23 lung.
Assay [2] deals with NCI-H226 lung.
The test system of assay [3] is NCI-H322M lung.
The test system of assay [4] is HOP-62 NSCLC.
In assay [5] the test system is NCI-H460 lung.
The subject of assay [6] is HOP-92 NSCLC.
Assay [7] has as its system NCI-H522 lung.
For assay [8], the system named is A549/ATCC NSCLC.
For assay [9], the system named is 786-0 renal.
The subject of assay [10] is COLO 205 colon.

As for `O=C(C[n+]1ccnc2ccccc21)c1ccc(O)c(O)c1`, the growth in assay [1] is 63.8%; in assay [2], 71.1%; in [3] it was 90.8%; in assay [4], 90.7%; in assay [5], 70.9%; in assay [6], 64.8%. For the same compound, the growth in assay [7] was -5% (active); in [8] it was 87.1%; in [9], 44.3%; in assay [10] it was 30.8%.
Consider `O=c1[nH]c(CCl)nc2c1cnn2-c1ccccc1`, for which the growth was 101% in [1]; 110% in assay [2]; 101% in assay [3]; 125% in assay [4]; 101% in assay [5]; 101% in assay [6]. The growth in [7] is 103%; in assay [8], 98.6%; in [9] it was 77.9%; in assay [10], 114%.
As for `CN1CCN(Cc2ccc(NC(=O)c3cncc(C#Cc4cnc5ccc(NC6CCOCC6)nn45)c3)cc2C(F)(F)F)CC1`, the growth was -52.9% (active) in [1]; -53.1% (active) in [2]; -20% (active) in assay [3]; -0.603% (active) in [4]; -81.4% (active) in [5]; -29.2% (active) in [6]. The growth in [7] is -68.5% (active); in assay [8] it was -14.2% (active); in assay [9] it was -88.3% (active); in [10], -90.6% (active).
Turning to `O=C(CN1CCN(c2cc(=O)n(-c3ccccc3)c3ccccc23)CC1)Nc1ccc([N+](=O)[O-])cc1`, the growth in assay [1] was 82.5%; in [2] it was 83.5%; in assay [3] it was 88.1%; in assay [4], 95.1%; in [5], 94.3%; in assay [6], 76.5%. For the same compound, the growth was 82.5% in assay [7], 95.1% in assay [8], 90.5% in assay [9] and 107% in [10].
With `Oc1ccc(CSc2nnc(-c3cnccn3)n2-c2ccccc2)c2cccnc12`, the growth in assay [1] was 26.9%; in assay [2], 30%; in [3], 31.2%; in assay [4] it was 22.1%; in assay [5], 10.4%; in assay [6], -3.39% (active). The growth in assay [7] was 2.33% (active); in [8] it was 29.5%; in assay [9], 35.1%; in assay [10], 103%.
As to `CCN1CCN(Cc2ccc(C(=O)Nc3nc4ccc(Oc5ccnc(C(=O)NC)c5)cc4s3)cc2C(F)(F)F)CC1`, the growth was 42% in assay [1]; 76.3% in [2]; 66.1% in assay [3]; 63.9% in [4]; 26.2% in assay [5]; 37.4% in assay [6]. The growth in [7] is 58.9%; in assay [8], 60.1%; in [9], 39.5%; in [10] it was -43% (active).
Turning to `CN1C(=O)N(C)C2Nn3c(s/c(=C\c4ccccn4)c3=O)=NC21` (centres undefined), the growth is 108% in assay [1]; 103% in assay [2]; 103% in [3]; 100% in [4]; 110% in [5]; 107% in assay [6]. The growth was 92.3% in [7], 103% in assay [8], 104% in assay [9] and 110% in [10].
Consider `CS(=O)(=O)c1nccc(-c2c(-c3ccc(F)c(OCc4ccc(F)cc4)c3)nc3sccn23)n1`, for which the growth in assay [1] is 99.2%; in assay [2], 83.7%; in assay [3] it was -78.2% (active); in [4], 68.3%; in assay [5], 10.3%; in assay [6] it was 23%. The growth in assay [7] is 53.9%; in assay [8], 104%; in assay [9], 95.1%; in assay [10], 109%.
As to `CCCC(=O)NC(c1cccnc1)c1cc(Cl)c2cccnc2c1O` (centres undefined), the growth was 44.7% in assay [1]; 48.9% in assay [2]; 47.1% in assay [3]; 32.2% in assay [4]; 25.3% in assay [5]; -5.51% (active) in [6]. Moreover, the growth in assay [7] was 16.8%; in assay [8], 39.7%; in [9] it was 50.9%; in assay [10], 30.8%.
`O=C(c1cccc(F)c1)n1ccc2cc(NC(=S)Nc3cccnc3)ccc21`: the growth in assay [1] is 100%; in assay [2], 112%; in [3] it was 99%; in assay [4], 106%; in assay [5], 98.6%; in assay [6], 123%. In addition, the growth in assay [7] is 87.1%; in [8], 98.7%; in assay [9], 80.5%; in assay [10] it was 115%.
`CNC(=O)c1c(NC(=O)c2ccc(F)cc2F)sc2c1CCC(=O)C2`: the growth in assay [1] is 5.55% (active); in [2], 15.7%; in [3], 33.3%; in assay [4] it was 16.3%; in assay [5] it was 1.92% (active); in [6], -34% (active). Further, the growth was -10.1% (active) in [7], 24% in assay [9] and -74% (active) in assay [10].
For `c1cncc(-c2cn3nc(-c4c[nH]c5ccccc45)sc3n2)c1`, the growth in assay [1] was 49.9%; in [2] it was -48.5% (active); in assay [3], 72.2%; in assay [4], 66%; in [5], 25.4%; in assay [6], 33.8%. Besides, the growth in assay [7] was 2.85% (active); in assay [9], 22.5%; in [10], 44.4%.
For the compound `COc1ccc(Cn2cc3c(c2-c2cc(OC)c(OC)c(OC)c2)CCCc2cnoc2-3)cc1`, the growth in [1] is 32.5%; in [2], 53.6%; in assay [3] it was 39.6%; in assay [4], 43.2%; in [5], 7.42% (active); in assay [6], 50.6%. The growth in [7] was 10.4%; in [9], 37.1%.
Take `CCc1ccc(NC(=O)N[C@@H](Cc2cc(F)cc(F)c2)C(=O)N[C@@H]2C(=O)N3CCC[C@H]3C(=O)N3CCO[C@H](C)[C@H]3C(=O)N[C@@H](CO)C(=O)N3C[C@H](C)C[C@H]3C(=O)O[C@H]2C)c(F)c1`: the growth in assay [1] was 35.4%; in assay [2], 4.36% (active); in assay [3], 50.8%; in [4] it was 32.6%; in assay [5], 16.3%; in [6] it was -1.76% (active). The growth is 17.5% in [7], 39.8% in assay [9] and -42.7% (active) in assay [10].
As for `CS(=O)c1nccc(-c2c(-c3ccc(F)c(OCc4ccc(F)cc4)c3)nc3sccn23)n1` (centres undefined), the growth was 61.6% in assay [1]; 95.3% in assay [2]; 62.7% in [3]; 100% in assay [4]; 35.6% in [5]; 16.9% in [6]. For the same compound, the figures for the growth in [7], in assay [9] and in [10] were -51.8% (active), 100% and 100%, respectively.
Regarding `CCNCCCn1c2c(c3cc(OC)c(OC)cc3c1=O)C(=O)c1cc(OC)cnc1-2`, the growth in assay [1] is 21.1%; in assay [2], 17.7%; in [3], 33.2%; in [4], -12.2% (active); in assay [5], 0.566% (active); in [6] it was 31.1%. The growth was 13.4% in [7], -3.55% (active) in [9] and 13.4% in assay [10].
With `CCC(CC)n1c(=O)c(SC2=NC3C(NN2)N(CC)C(=O)N3CC)c(C(=O)O)c2ccccc21` (centres undefined), the growth in assay [1] was 11.7%; in [2], 36.1%; in assay [3] it was 54.7%; in [4], 33.6%; in assay [5], 3.21% (active); in assay [6], 21.7%. In addition, the values for the growth in [7], in [9] and in [10] were -45% (active), 27.9% and -53.4% (active), respectively.
Regarding `CS(=O)c1nccc(-c2c(-c3ccc(F)c(OCc4ccccc4)c3)nc3sccn23)n1` (centres undefined), the growth in assay [1] is 88.2%; in assay [2], 96.3%; in [3], 73.1%; in assay [4], 103%; in assay [5], 19.1%; in assay [6], 51.8%. The growth in [7] is 31.6%; in [8] it was 100%; in [9] it was 99.1%; in assay [10], 106%.
In the case of `O=C(c1ccc(O)cc1)[C@@H]1[C@@H]2CCCN2[C@@]2(C(=O)N(C(=O)c3ccc(F)cc3)c3ccccc32)[C@H]1c1ccc(F)cc1`, the growth is 98.5% in [1]; 94.3% in assay [2]; 98.6% in assay [3]; 97.4% in assay [4]; 99.6% in assay [5]; 67% in assay [6]. For the same compound, the growth in [7] was 93.7%; in assay [9] it was 100%; in assay [10], 105%.
With `Oc1ccccc1/C=N/Nc1nc(N/N=C/c2ccccc2O)nc(N2CCOCC2)n1`, the growth in [1] was 41.5%; in [2] it was 23.3%; in assay [3], 44.5%; in assay [4], 25.7%; in [5], 32.5%; in assay [6], -12.8% (active). The figures for the growth in assay [7], in assay [9] and in [10] were 60.9%, 30.3% and 48%, respectively.
`CC(C)N=C(N/C(N)=N/c1nc2ccccc2s1)NC(C)C`: the growth is 47.5% in assay [1]; 67.2% in assay [2]; 62.2% in assay [3]; 55.4% in [4]; 48.8% in [5]; 30.8% in [6]. In addition, the growth was 85.1% in assay [7], 58.5% in assay [9] and 55.6% in assay [10].
On to `Nc1nc(N)c2c(n1)NC(c1ccccc1)CC(c1ccc(Nc3nc(NCCO)nc(Nc4ccc(Cl)cc4)n3)cc1)=N2` (centres undefined), for which the growth was 41.2% in assay [1]; 91.9% in assay [2]; 63.2% in [3]; -69.6% (active) in assay [4]; -80.3% (active) in assay [5]; -79.1% (active) in [6]. Also, the values for the growth in [7], in assay [9] and in assay [10] were 41%, -86% (active) and 80.8%, respectively.
With `CCOC(=O)C1=C(C)N=C2Sc3ccccc3N2C1c1ccccc1` (centres undefined), the growth in [1] was 85.2%; in assay [2], 89.2%; in assay [3] it was 86.8%; in assay [4], 101%; in assay [5], 91.2%; in assay [6] it was 75.4%. The figures for the growth in assay [7], in assay [9] and in assay [10] were 73.9%, 87.7% and 96%, respectively.
Take `C=CCn1c(SCC(=O)Nc2cccc(C(=O)/C=C/c3ccc(C)cc3)c2)nc2ccccc2c1=O`: the growth in [1] is 81.3%; in assay [2], 92.6%; in assay [3] it was 92.1%; in assay [4], 113%; in [5] it was 94.8%; in assay [6] it was 103%. Besides, the growth was 83.8% in assay [7], 98.9% in [9] and 109% in assay [10].
Regarding `Nc1c(C(=O)c2ccccc2)sc2nc(-c3cnccn3)cc(-c3cccs3)c12`, the growth in assay [1] was 104%; in assay [2] it was 95.8%; in assay [3], 100%; in assay [4], 97.6%; in [5], 103%; in assay [6], 106%. Moreover, the values for the growth in assay [7], in [9] and in assay [10] were 96.8%, 106% and 108%, respectively.
As for `C=CCn1c(SCC(=O)Nc2cccc(C(=O)/C=C/c3ccc(OC)c(OC)c3)c2)nc2ccccc2c1=O`, the growth in assay [1] is 93.2%; in [2] it was 83.7%; in assay [3], 87.8%; in assay [4], 103%; in assay [5], 91.7%; in assay [6] it was 84.6%. For the same compound, the growth in [7] was 83.6%; in assay [9] it was 100%; in [10], 116%.
As for `CS(=O)(=O)c1ccc2c(c1)c1c(n2Cc2ccc(Cl)cc2)CCCC1`, the growth in [1] was 73.5%; in assay [2], 80.1%; in assay [3], 87.7%; in [4], 75.8%; in [5] it was 71.6%; in [6] it was 65.7%. For the same compound, the growth in assay [7] was 13.7%; in [8] it was 64.5%; in assay [9], 83.5%; in assay [10] it was 83.3%.

For the origin of these results see PubChem BioAssay (NCI).
